Source: PubChem BioAssay (NCATS)
Inconclusive results are not listed. The source made the active and inactive calls. Calls come from the whole dose curve; as a rule, active = well fitted cell-killing curve with a large enough effect; inconclusive = small, poorly fitted or top-dose-only effect; inactive = flat fitted curve, though single readings scatter.

Experiments:
[1] = Cell Viability - LYMP2-025 (AID 976); note: series mostly up to about 92 µM
Procedure, shortened: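 Acute cytotoxicity is scored as a concentration-dependent fall in intracellular ATP, measured by luciferase luminescence, in human lymphoblastoid LYMP2-025 cells exposed to compound for 24 hours at 37 C. AC50 values come from standard Hill fits.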

[2] = Cell Viability - LYMP2-002 (AID 977);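 note: series mostly up to about 92 µM; compound exposure lasted 24 h at 37 °C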
Procedure, shortened: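 In this qHTS viability screen, 2500 human lymphoblastoid cells per well receive compound for 24 hr at 37 C, and luciferase-based ATP luminescence gives the viability signal. Tetraoctylammonium bromide serves as positive control.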

[3] = Cell Viability - LYMP2-006 (AID 978); note: series mostly up to about 92 µM; nearly all actives have a fitted effect of over 60% in size
Procedure, shortened: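 Human lymphoblastoid cells, 2500 per well, were preincubated 5 hr at 37 C, then exposed to compounds for 24 hr at 37 C in complete medium. Viability was read as intracellular ATP by CellTiter-Glo luminescence; AC50 from Hill-equation fits of qHTS concentration-response data.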

[4] = Cell Viability - LYMP2-007 (AID 979);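 note: cells exposed to compound for 24 h before reading; nearly all actives have a fitted effect of over 60% in size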
Procedure, shortened: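 Cells are seeded at 2500 per well and rested 5 hr. Compounds are then added over a concentration series for 24 hr at 37 C. CellTiter-Glo is added for 30 min at room temperature before luminescence reading.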

[5] = Cell Viability - LYMP2-008 (AID 980); note: nearly all actives have a fitted effect of over 60% in size
Procedure, shortened: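 Cells seeded at 2500/well and rested 5 hr at 37 C; compounds added over a concentration range and incubated 24 hr at 37 C; CellTiter-Glo added, 30 min at room temperature; luminescence read and AC50 fitted with Hill model.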

[6] = Cell Viability - LYMP2-010 (AID 981); note: nearly all actives have a fitted effect of over 55% in size
Procedure, shortened: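 Steps: seed 2500 LYMP2-010 cells per well; incubate 5 hr at 37 C; add compound; incubate 24 hr at 37 C; add CellTiter-Glo, wait 30 min at room temperature; read luminescence. Concentration-response fitted to Hill equation for AC50.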

[7] = Cell Viability - LYMP2-012 (AID 982);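 note: cellular ATP by luciferase luminescence where a drop means cytotoxicity; cells exposed to compound for one day before reading; nearly all actives have a fitted effect of over 55% in size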
[8] = Cell Viability - LYMP2-014 (AID 983); note: series mostly up to about 92 µM; nearly all actives have a fitted effect of over 50% in size
Procedure, shortened: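 Cells are plated at 2500/well and left 5 hr at 37 C. Compounds are added across a concentration range and incubated 24 hr at 37 C in complete medium. CellTiter-Glo is added, and luminescence is read after 30 min at room temperature.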

[9] = Cell Viability - LYMP2-016 (AID 984); note: nearly all actives have a fitted effect of over 55% in size
Procedure, shortened: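 Human lymphoblastoid cells (LYMP2-016), 2500/well in complete medium, preincubated 5 hr at 37 C, then compound-treated 24 hr at 37 C. Intracellular ATP read by CellTiter-Glo luminescence after 30 min at room temperature; AC50 from Hill-equation concentration-response fits.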

[10] = Cell Viability - LYMP2-018 (AID 985);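 note: compound exposure lasted 24 hr at 37 °C; nearly all actives have a fitted effect of over 50% in size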
Procedure, shortened: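 Seed 2500 lymphoblastoid cells per well, incubate 5 hr at 37 C, add compound and incubate 24 hr at 37 C, add CellTiter-Glo, wait 30 min at room temperature, then read luminescence.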

Measured: outcome

CCCCCCCCCC(=O)O
inactive: [1] | [2] | [3] | [4] | [5] | [6] | [7] | [8] | [9] | [10]

C=Cc1ccccc1
inactive: [1] | [2] | [3] | [4] | [5] | [6] | [9] | [10]

O=C(O)CC(O)(CC(=O)O)C(=O)O
inactive: [1] | [2] | [3] | [7] | [8] | [9] | [10]

COC(C)=O
inactive: [1] | [2] | [3] | [4] | [5] | [6] | [7] | [8] | [9] | [10]

CN(C)Cc1ccccc1
inactive: [1] | [2] | [3] | [4] | [5] | [6] | [7] | [8] | [9] | [10]
